Measurements published in PubChem BioAssay (Tox21).
Inconclusive results are not listed. Entries that show only a call come without a potency. A number with no mark means an inactive call. Calls of active or inactive are those of the source. The call rests on the fitted dose curve; in most records, active means well fitted cell-killing curve with a large enough effect in the repeat runs; inconclusive means weak or mixed curves, or effect the other way; inactive means flat fitted curve, though single readings scatter.

Experiments:
[1] = cAMP Responsive Elements (CRE) small molecule antagonists, cell-based qHTS assay: qHTS cell viability counter screen (AID 2060913); conditions: CRE-bla HEK293T viability, CellTiter-Glo luminescence, 5 h; series mostly up to 92.4 µM; further: nearly all actives have a fitted effect of over 40% in size
In short: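 Viability of NKH477-stimulated (0.25 uM final) CRE-bla HEK293T cells is measured by CellTiter-Glo luminescence following 3 hrs compound exposure at 37 C.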

[2] = cAMP Responsive Elements (CRE) small molecule agonists, cell-based qHTS assay: qHTS cell viability counter screen (AID 2060914); conditions: CRE-bla HEK293T viability, CellTiter-Glo luminescence, 5 h; series mostly up to 92.4 µM;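 further: viability read after 3 h of compound exposure; nearly all actives have a fitted effect of over 50% in size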
In short: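 Cells are seeded and incubated 18 h, treated with compounds in DMSO for 3 h, read for the bla reporter, then given CellTiter-Glo; luminescence is measured after 30 min at room temperature.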

SMILES	Potency [1]	Potency [2]	viability change, negative = cytotoxic [1]	activity change, negative = cytotoxicity [2]
c1ccc2ccccc2c1	inactive	inactive	–	–
CCCCC(CC)CO (centres undefined)	inactive	inactive	–	–
CC(=O)Oc1cccc(C)c1	inactive	inactive	–	–
O=C(OOC(=O)c1ccccc1)c1ccccc1	inactive	inactive	–	–
COc1cc(OC)c2ccc(=O)oc2c1	inactive	inactive	–	–
CCCCCCCCN1CCCC1=O	inactive	inactive	–	–
O=C(O)CNCC(=O)O	–	–	19.6% [at 8.39 µM]	-11.1% [at 8.39 µM]
C=CCc1cc(OC)c(O)c(C(=O)NCCO)c1	inactive	inactive	–	–
CC1=CC(=O)NS(=O)(=O)O1	inactive	inactive	–	–
CC(CCC(=O)O)(c1ccc(O)cc1)c1ccc(O)cc1	inactive	inactive	–	–
Nc1cc(S(=O)(=O)O)ccc1O	inactive	inactive	–	–
Cc1cc2c(cc1CC(=O)c1sccc1S(=O)(=O)Nc1onc(C)c1Cl)OCO2	inactive	inactive	–	–
CCC(C)S (centres undefined)	–	–	3.82% [at 3.27 µM]	5.15% [at 3.27 µM]
C=CCCCCCCCC	inactive	inactive	–	–
NC(N)=NS(=O)(=O)c1ccc(N)cc1	inactive	inactive	–	–
CC(=O)OCC(C)OC(C)=O (centres undefined)	inactive	inactive	–	–
CCCCCCCCCCO[C@@H]1O[C@H](CO)[C@@H](O)[C@H](O)[C@H]1O	inactive	inactive	–	–
